Source: PubChem BioAssay
In the library only some 9.4% were active in any assay of this set; here they are far more common.
ALDH1A1 inh = inhibitors of human aldehyde dehydrogenase 1A1; Potency, µM (highest dose often 75.3 µM), inactives show at the top dose activity, negative = inhibition, usual class: inhibitors; Purified ALDH1A1, NADH fluorescence, propionaldehyde substrate; AID 1030; hit rate 7.3% among 220,000; P00352; active = well fitted inhibition curve with a large enough effect, not every such curve was filed as active; inconclusive = small, poorly fitted or top-dose-only effect, or another doubt; inactive = no such curve, though single readings can be large or run the other way;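 also: potency is read from the fitted curve at half-maximal effect; plate controls were no enzyme wells and a reference inhibitor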
Target sequence (P00352 whole entry, looked up): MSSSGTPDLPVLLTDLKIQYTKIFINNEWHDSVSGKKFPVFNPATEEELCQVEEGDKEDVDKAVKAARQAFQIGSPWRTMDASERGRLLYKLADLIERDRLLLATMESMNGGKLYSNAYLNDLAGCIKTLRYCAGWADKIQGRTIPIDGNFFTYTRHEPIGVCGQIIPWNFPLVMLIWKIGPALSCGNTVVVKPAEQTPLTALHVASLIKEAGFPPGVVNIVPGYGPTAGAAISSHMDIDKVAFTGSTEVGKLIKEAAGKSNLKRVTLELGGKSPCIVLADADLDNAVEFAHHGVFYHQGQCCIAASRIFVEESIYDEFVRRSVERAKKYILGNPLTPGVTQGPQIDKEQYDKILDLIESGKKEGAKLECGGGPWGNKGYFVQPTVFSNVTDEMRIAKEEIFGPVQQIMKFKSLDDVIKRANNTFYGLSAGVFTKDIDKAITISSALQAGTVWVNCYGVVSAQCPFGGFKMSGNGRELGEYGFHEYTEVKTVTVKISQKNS
HPGD inh = HPGD (human) dehydrogenase inhibition | purified HPGD, NADH fluorescence kinetic, PGE2 substrate | P15428 | Potency, µM, inactives show top-dose activity change, negative = inhibition, most hits filed as inhibitors | AID 894 | hit rate 4.3% among 150,000; active = well fitted inhibition curve with a large enough effect, not every such curve was filed as active; inconclusive = small, poorly fitted or top-dose-only effect, or another doubt; inactive = no such curve, though single readings can be large or run the other way; also: potency is read from the fitted curve at half-maximal effect; % is scaled to controls: 0 for no effect and ±100 for the full control effect
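NADH formation kinetics: reaction with 30 uM PGE2 and 1 mM NAD+ (final), 20 nM enzyme, Tris-HCl pH 8 with Tween 20, after 15 min compound preincubation at room temperature. Fluorescence change, last versus first of five reads.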
HTT ATP protect = cytoprotection in Huntington HTT-Q103 PC12 cell model | PC12 HTT-Q103 induced, cytoprotection, ATP luminescence, 40 h | Potency, µM (titrated, usually from 56.4 µM), inactives show cytoprotection (ATP increase), hits mostly activators | hit rate 0.14% among 230,000 | AID 1471; also: potency is read from the fitted curve at half-maximal effect; % of control where 0% means no effect; nearly all actives have a fitted effect of over 45% in size
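ATP quantification (ATPlite) reports survival of PC12 cells in which tebufenozide, 100 nM final, switches on Htt exon 1 with 103 glutamines linked to GFP; compounds are titrated.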
IMPase inh = cell-permeable inhibitors of inositol monophosphatase (IMPase); 120,000 tested, under 10 active; CHO-M1 cells, IP1 accumulation, HTRF TR-FRET ratio; AID 901; inhibition (IP1 accumulation), % at 46.1 µM; P97697; active = well fitted curve in the direction sought with a large enough effect in the signal ratio, not every such curve was filed as active; inconclusive = small, poorly fitted or top-dose-only effect, or a change in a side signal; inactive = no such curve, though single readings can be large or run the other way; the % refers to the signal ratio;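 also: cells stimulated with carbachol in lithium chloride buffer; plate controls were DMSO basal wells for no effect and reference inhibitor wells for full effect; higher means more IMPase inhibition seen as more IP1 and lower FRET ratio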
Target sequence (P97697 whole entry, looked up): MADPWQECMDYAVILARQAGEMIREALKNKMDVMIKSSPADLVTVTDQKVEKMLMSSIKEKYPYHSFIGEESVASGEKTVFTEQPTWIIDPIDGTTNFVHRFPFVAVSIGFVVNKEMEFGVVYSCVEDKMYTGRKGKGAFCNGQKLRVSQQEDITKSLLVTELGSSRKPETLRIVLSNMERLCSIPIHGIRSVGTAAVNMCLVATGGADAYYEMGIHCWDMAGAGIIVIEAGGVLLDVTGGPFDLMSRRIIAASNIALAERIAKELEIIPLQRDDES
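Cellular IMPase inhibition is scored as a rise in cytosolic IP1, detected by competitive TR-FRET between d2-labelled IP1 and a europium anti-IP1 antibody. M1-expressing CHO cells were stimulated with carbachol for 30 min at 37C, with lithium (50 mM LiCl) present in the buffer.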
IMPase Li cell = cell-permeable IMPase inhibitors with lithium potentiation; Potency, µM (doses to about 59.4 µM), for the others: at the top dose activity, negative = IMPase inhibition, hits mostly inhibitors; hit rate 0.35% among 210,000; CHO-M1 cells, IP1 TR-FRET (IP-One), carbachol + lithium;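 also: IP1 builds up when IMPase is blocked and the TR-FRET signal falls; potency is read from the fitted curve at half-maximal effect; plate controls were basal vehicle for no effect and high inhibitor control for full effect; nearly all actives have a fitted effect of over 50% in size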
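CHO cells stably expressing M1 receptor (2000/well) were cultured 16–30 h, then exposed to compounds with a small lithium addition for 30 min at 37C. IP1 was measured by TR-FRET competition; AC50 from Hill fits.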
HttQ103 aggreg = reduces HttQ103-GFP aggregates in PC12 cells; PC12 HttQ103-GFP aggregates, Acumen cytometry, 40 h; Potency, µM (doses to about 46.1 µM), inactives show at the top dose activity change, negative = inhibition, hits mostly inhibitors; hit rate 1.1% among 220,000; also: potency is read from the fitted curve at half-maximal effect; % is scaled to controls: 0 for no effect and ±100 for the full control effect; nearly all actives have a fitted effect of over 60% in size
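Inducible Q103 Huntingtin exon 1–GFP PC12 line, 1500 cells/well in phenol red free DMEM with 5% equine and 5% calf serum. Tebufenozide 100 nM induced expression; compounds titrated; aggregates quantified by cytometry.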
* marks the source's active call; other numbers are inactive results; ? = inconclusive; · = no result given; ! = not active in a repeat; [ ] = another dose, or the depositor's remark. Unless noted, calls follow the shape of the dose curve; as a rule, active = well fitted curve in the direction sought with a large enough effect; inconclusive = small, poorly fitted or top-dose-only effect, or another doubt; inactive = no such curve, though single readings can be large; an effect the other way counts as inactive or inconclusive.

SMILES	ALDH1A1 inh	HPGD inh	HTT ATP protect	IMPase inh	IMPase Li cell	HttQ103 aggreg
O=C(CCNc1ccc(Cl)c(C(F)(F)F)c1)c1ccco1	8.9µM*	-6%	-1%	?	30%[38.3 µM]	8%
Cc1ccc(-c2nc3nc(C)cc(N4CCN(c5cc(Cl)ccc5C)CC4)n3n2)cc1	·	·	·	16	·	·
O=C1CN(Cc2cc(=O)oc3cc4c(cc23)CCC4)CCN1	?	·	2%	·	-2%	12%
N#CCCn1c(=O)c(CCc2ccccc2)nc2cnc(Oc3cccc(Cl)c3)nc21	10µM*	0%	5%	·	7%	·
CCN(Cc1ccncc1)Cc1c(O)ccc2cc(Br)ccc12	0.56µM*	·	-19%	·	-27%	5%
O=C(NCCC1=CCCCC1)c1ccc([N+](=O)[O-])cc1	-11%	-17%	-8%[10 µM]	-3	13%	7%
O=[N+]([O-])c1cccc(C(F)(F)F)c1	14%	1%	-1%	·	-1%	·
C/C(CC(=O)Nc1cccc(Cl)c1Cl)=N\NC(=O)c1ccccc1C	8.9µM*	·	-6%[10 µM]	·	6%	10%[9.22 µM]
COc1ccccc1CNc1nc(-c2ccoc2)nc2ccccc12	?	·	-78%	·	3%	·
Cc1nnc(N2C(=O)C(O)=C(C(=O)c3ccco3)C2c2cccc3ccccc23)s1 (stereo not drawn)	·	·	17%[10 µM]	·	·	0%[9.22 µM]
FC(F)(F)c1ccccc1NC(=S)N1CCCC1	1%	·	2%[10 µM]	·	·	10%[9.22 µM]
CC1(CCc2ccccc2)NC(=S)N(c2ccc(Cl)cc2)N1 (stereo not drawn)	7.1µM*	1µM*	19%[0.074 µM]	·	12%	-6%
COC(=O)C1CCN(CC(=O)Nc2cc(Cl)ccc2OC)CC1	10%	·	-19%	·	1%	-6%
CCCCC(=O)NNC(=S)NC(=O)c1ccc([N+](=O)[O-])cc1	5.6µM*	·	-26%	·	1%	-19%
Cc1ccc(S(=O)(=O)/C(C#N)=C/c2c(N3CCC(C(N)=O)CC3)nc3ccccn3c2=O)cc1	?	25µM*	-4%	7	21%[38.3 µM]	4%
c1ccc(Cn2nnnc2C(c2cccs2)N2CCSCC2)cc1 (stereo not drawn)	?	-13%	8%[10 µM]	-9	10%	0%
O=C(c1ccc(SCc2ccco2)c([N+](=O)[O-])c1)N1CCOCC1	4%	·	1%[1.9 µM]	·	1%	9%[9.22 µM]
O=C(Nc1nc(-c2ccco2)cs1)c1ccccc1	?	-29%	-20%	6	-3%[38.3 µM]	-14%
CCCCN1/C(=C/c2ccc3ccccc3[n+]2CC)Sc2ccccc21	?	·	-59%[10 µM]	·	-1%	2.5µM*
O=C(NC1CCCCCCC1)C1CCC(CNc2c(N3CCCC3)c(=O)c2=O)CC1 (stereo not drawn)	?	4µM*	-9%[10 µM]	-1	6%	1%
CCOC(=O)C1C(=O)C=C(c2ccc(Br)cc2)CC1c1ccco1 (stereo not drawn)	16µM*	-14%	-23%	1	-12%[38.3 µM]	-25%
O=C1[C@H]2CCn3c(=O)n(-c4ccccc4)c(=O)n3[C@H]2[C@H](O)[C@H]2O[C@@H]12	16%[13.5 µM]	·	9%[10 µM]	·	·	·
CCC(C)[C@H](NC(=O)Nc1cccc(OC)c1)C(=O)OC (stereo partly drawn)	0%	-12%	-29%[0.074 µM]	-7	-12%[38.3 µM]	-9%
Cc1ccccc1Nc1nnc(SCc2cc([N+](=O)[O-])cc3c2OCOC3)s1	?	14µM*	-28%	12	52%[38.3 µM]	18µM*
O=C(CN1C(=O)COc2ccc(Cl)cc21)Nc1cccc(C(=O)O)c1	·	·	·	-11	·	·
SMILES	ALDH1A1 inh	HPGD inh	HTT ATP protect	IMPase inh	IMPase Li cell	HttQ103 aggreg
CC1=NCCN1CCNC(=O)Nc1ccc(F)cc1	19%	·	-3%[10 µM]	·	·	-14%[9.22 µM]
COCCCn1c(C)c(C(C)=O)cc(NC(=O)c2ccccc2)c1=O	2µM*	·	-3%[10 µM]	·	-8%	6%
CC1(C)CC2C1CC[C@]1(C)CCC3C(C(=O)O)CC(=O)O[C@]32C1 (stereo partly drawn)	23%	-9%	·	·	2%	·
CCC(C)N1C(=O)CN(C2CCCCCC2)C(=O)C1c1ccccc1F (stereo not drawn)	16µM*	·	-47%	·	8%	-10%
C/C(Cl)=C\Cn1c(NCCc2ccccc2)nc2c1c(=O)n(C)c(=O)n2C	?	-8%	-64%	9	4%[38.3 µM]	4.5µM*
O=C(O)CCCCCNS(=O)(=O)c1ccc2c(c1)OCCO2	?	·	16%[10 µM]	·	8%	-4%[9.22 µM]
COC(=O)c1c(NC(=O)C2COc3ccccc3O2)sc2c1CCN(C(C)=O)C2 (stereo not drawn)	32µM*	?	-4%[10 µM]	·	9%	-32%
COc1cc2c(cc1NC(=O)COc1cc(C)ccc1C)oc1ccccc12	·	·	·	-8	·	·
COc1ccc(-c2nnc(SCC(=O)NC(=O)NCc3ccco3)o2)cc1	22µM*	20µM*	-11%	2	-29%[38.3 µM]	2%
CCC1=C(OC(=O)N(CC)CC)N2C(=O)OC(=NCCOC)[C@]2(C)[C@H]2C1=CC[C@H]1C(=O)NC(=O)[C@H]12	-8%	-5%	7%	·	-3%	·
CCOC(=O)c1c(NC(=O)c2ccncc2)sc(C)c1C	13µM*	·	8%[10 µM]	·	20%	5%
O=C(Nn1c(C2CCCCC2)nc2ccccc2c1=O)c1ccc(Cl)c([N+](=O)[O-])c1	-4%	-14%	-18%[10 µM]	·	25%	?
C[C@@H](C(=O)Nc1ccc2ccccc2c1)[C@@H]1C[C@@]1(C)[C@@H](NC(=O)c1ccccc1)c1ccccc1	7%	-15%	5%	·	3%	21%
Cc1noc2ncc(C(=O)c3cc(F)ccc3O)cc12	-1%	-18%	-18%	-3	30%[38.3 µM]	-9%
O=C(CSc1nc2ccccc2s1)N1CCCCC1	4.5µM*	2.8µM*	-22%	2	20%[38.3 µM]	-9%
O=c1cc(-c2ccc(O)cc2)oc2cc(O)cc(O)c12	1.8µM*!	32µM*!	?	?	28%	·
Cc1sc2ncnc(Sc3ccccc3C(=O)Nc3ccccc3Cl)c2c1C	?	-8%	8%[10 µM]	?	-8%	14%
Cc1ccc(S(=O)(=O)NCCc2ccncc2)cc1	?	2%	-13%	8	12%[38.3 µM]	-2%
COc1cccc(C(=O)COc2ccc3c(C)c(Cc4ccccc4)c(=O)oc3c2)c1	0.63µM*	140%	-13%[10 µM]	·	5%	-18%
COC(=O)c1ccc(/C=N/OCC(=O)NC2CCCCCCC2)cc1	-4%	28µM*	-4%	11	13%[38.3 µM]	-12%
COC(=O)c1c(-c2cccc3ccccc23)csc1NC(=O)Cc1ccc(OC)c(OC)c1	11%	-13%	3%[10 µM]	6	25%[38.3 µM]	13µM*
O=C(NNC(=S)Nc1ccc(Cl)cc1Cl)c1ccc(N2CCOCC2)c([N+](=O)[O-])c1	0.45µM*	?	7%[10 µM]	7	21%	-30%
COc1ccc(-c2csc3c2[N+]2=CCC=C2C3=O)cc1	-10%[13.5 µM]	-5%	-52%[10 µM]	·	-3%	·
